Measurements: ChEMBL document CHEMBL3988442, “University of Dundee, Small-Polar-MMV Screening Library” (2021)
Hit rate of the full screen: of about 48,000 compounds, about 13,000 (27%) showed an effect of 50% or more. The list shows a part of the results.

System: Wolbachia pipientis
Experiment: Anti-Wolbachia Cell-Based Screen
Assay type: functional
Set-up: scale not given: in the data most compounds retested in dose-response had high values
Conditions: 5 µM

| Structure (SMILES) | Percent Effect [%] |
| --- | --- |
| COCC1CN(Cc2ccoc2)Cc2cn(CC3CCOCC3)nc21 (centres undefined) | -9.673 |
| CNc1cccc(C2CCCN(C(=O)c3cncs3)C2)n1 (centres undefined) | 121.7 |
| CCC(O)Cn1nc(CCSC)nc1-c1ccc2[nH]ccc2c1 (centres undefined) | 4.032 |
| COCc1ncn2c1CN(C(=O)c1ccc[nH]1)CC2 | 111 |
| Cc1nc(C)n(CC2CCCCN2CC(=O)Nc2nncs2)n1 (centres undefined) | -8.145 |
| CC(O)CN1CCN(C(=O)CN(C)c2cnccn2)CC1 (centres undefined) | -17.8 |
| CNc1oc(-c2cc(S(=O)(=O)N3CCCCCC3)c(C)o2)nc1C#N | 9.909 |
| CC(C)c1ocnc1C(=O)Nc1cccc(Cn2ccccc2=O)c1 | 74.78 |
| CCn1nc(C)cc1C(=O)N1C[C@@H]2C[C@@H](c3noc(C)n3)O[C@@H]2C1 | 118.5 |
| COCC(NC(=O)NCc1ccc(C)c(F)c1)c1ccco1 (centres undefined) | 5.842 |
| CS(=O)(=O)Cc1ccc(Cl)c(NCc2noc(C3CC3)n2)c1 | -7.665 |
| CS(=O)(=O)N1CCCN(CCCSCc2ccccc2)CC1 | 0.2965 |
| Nc1cc(C(=O)NCC2CCN(Cc3cccc(O)c3)C2)ccn1 (centres undefined) | -106.2 |
| CN(CCCc1cc(-c2ccc(F)cc2)n[nH]1)C(=O)CCn1cncn1 | -5.05 |
| CC(CO)NC(=O)Nc1ccc(CC#N)cc1 (centres undefined) | -17.07 |
| O=C(c1cnc(NCc2sccc2Br)c(Cl)c1)N1CCCCC1 | -7.953 |
| CCn1ccnc1CN1CCN(c2ncnc3ccsc23)CC1C (centres undefined) | 11.61 |
| O=C([C@@H]1CCCN1c1nccc(Nc2ccccc2)n1)N1CCCCC1 | 107.6 |
| CCCOC1CCCN(c2nc(COC)nc3c2cnn3C)C1 (centres undefined) | 118.8 |
| Cc1cc(-c2nn3c(C(C)C)nnc3s2)on1 | 113.9 |
| Cc1cc(=O)[nH]c(SC(C)C(=O)N2CCCN(C3CCCC3)CC2)n1 (centres undefined) | -14.72 |
| N#CCCN(CC1CCOC1)S(=O)(=O)c1c(F)cccc1Cl (centres undefined) | 4.348 |
| CCCc1c(C(=O)N2CCN(c3ncccn3)CC2)cnn1C | -7.534 |
| COc1ccc(C2CC(=O)NCc3nc(N(C)C)sc32)c(O)c1 (centres undefined) | -25.68 |
| CCS(=O)(=O)N1CCC(c2nn(CCN(C)C)c3ncccc23)C1 (centres undefined) | 95.82 |
| CS(=O)(=O)NCCC(=O)NCc1cccnc1-n1cnc2ccccc21 | 11.61 |
| Cc1ccc2c(-c3nc4c([nH]3)CCNC4C(=O)O)cccc2n1 (centres undefined) | 0.6964 |

| Structure (SMILES) | Percent Effect [%] |
| --- | --- |
| CC(=O)c1ccc(OCC(=O)NC(C)CCc2ccco2)cc1 (centres undefined) | -8.021 |
| COc1ccc(C(=O)N2C[C@@H](C(=O)O)[C@H](c3cccc(F)c3)C2)c(O)c1 | -6.268 |
| N#Cc1ccccc1C(=O)N1C[C@H]2CC[C@@H]1CN(Cc1ccccc1)C2 | 1.705 |
| Cc1cccc(N2N=C(C(=O)NC(C)CCc3ccco3)CCC2=O)c1 (centres undefined) | 5.008 |
| Cc1nc(N2CCC(C(O)c3nccn3C)CC2)c2c(C)noc2n1 (centres undefined) | 0.7849 |
| O=C(Cc1ccc(F)cc1)N1CCCCC1c1ccn2ccnc2n1 (centres undefined) | -3.373 |
| CC(C)CC(C)NCc1cccnc1N1CCOCC1 (centres undefined) | 1.673 |
| CC(=O)N1CCN(C(=O)CCOc2ccc(C(C)C)cc2)CC1 | -11.35 |
| CNc1nc2c(c(C(=O)N3CCCC3)n1)CN(C(=O)C1CCCC1)CC2 | 99.86 |
| COc1cc(CN(C)C(=O)NCCC(=O)NC2CCCC2)ccc1SC | -22.89 |
| CC(C)(NS(C)(=O)=O)c1nc(-c2ccc(F)c(F)c2)no1 | 108 |
| CCc1nc(CNC2CCN(c3ccc(OC)cc3)CC2)cs1 | -5.711 |
| Cn1nc2c(cc1=O)CN(Cc1nc(-c3cccs3)no1)CC2 | -4.413 |
| Cl.Nc1nc(C(=O)NCC2CCC3(CCNCC3)CO2)cs1 (centres undefined) | -0.4275 |
| COc1c(F)cc(-c2cn(CCn3c(C)cc(C)nc3=O)nn2)cc1Cl | -4.684 |
| NC(=O)CCSCc1cc(Br)cc2cccnc12 | -18.43 |
| O=C(c1cncc(N2CCCC3(CCNCC3)CC2)n1)N1CCCCC1 | 3.422 |
| CSC(C)CCN1CCCn2nc(CNC(=O)C3CCC3)cc2C1 (centres undefined) | -26.67 |
| CNC(=O)c1ccc(CN(C(C)C)C(C)C)o1.Cl | -8.523 |
| Cc1nn(C)c(C)c1CC(=O)NCc1cccnc1N1CCOCC1 | 92.54 |
| CC(C)(C)C(=O)N1CCCN(c2ncnc3nc(N)ccc23)CC1 | 6.072 |
| CC(C)CC(=O)N1CC(=O)N(Cc2ccco2)CC(O)C1 (centres undefined) | 81.13 |
| O=C(NCCc1ccncc1)C1CCN(Cc2ccco2)CC1 | 7.688 |
| CS(=O)(=O)N1CCCC12CCCN(S(=O)(=O)c1ccc(F)cc1)C2 (centres undefined) | -4.23 |
| CCn1nc(C)c(CN(CCCOC)Cc2ccccn2)c1C.O=C(O)CC(O)(CC(=O)O)C(=O)O | 71.01 |
| COc1cccc(-n2ccc3nc(N4CCCC4)ncc3c2=O)c1 | -5.391 |
| COCC1COCCC12CCN(Cc1nccs1)CC2.O=C(O)C(F)(F)F (centres undefined) | 97.2 |
